The source of these data is the OligoGym collection.
Further: reference of the scale not given here.

In one assay the target is KRTAP5-8. The assay can be described thus: pooled miR-30 sensor sort-seq; sequence = guide strand. To be noted: shRNA.
TGCAGGGCTTACAACAGCTGGA came in with a sensor-assay potency score (higher = more potent) of -1.15.

In turn, AGCAGCTAGAGCCACATCCCCC had a sensor-assay potency score (higher = more potent) of -1.72.

TTACAACAGCTGGACTGGGAAC: the sensor-assay potency score (higher = more potent) was -1.86.

Another assay has as its target KRTAP5-9. The assay is described as above. To be noted: shRNA.
TAGAGCAGGAACAGGCTGGAAC returned a sensor-assay potency score (higher = more potent) of -1.08.

AGTCACAGCCTCCACAGCTGGA: the sensor-assay potency score (higher = more potent) was -1.85.

Take TGAGGATGAGCAGCAGGGCTTG: the sensor-assay potency score (higher = more potent) was -1.74.

AGCTAGAGCAGGAACAGGCTGG returned a sensor-assay potency score (higher = more potent) of -1.04.

For CACACAGGGACACAGCATCTGG, the sensor-assay potency score (higher = more potent) was -1.57.

In turn, TAGACGGGTGCACAGCAGCTGG displayed a sensor-assay potency score (higher = more potent) of -1.34.

Consider TCACAGCCTCCACAGCTGGAGC, for which the sensor-assay potency score (higher = more potent) was -1.62.

Sequence TGAAGAGCAACAGCAGGGCTTG returned a sensor-assay potency score (higher = more potent) of -0.909.

With TGGAACACAGCAGCACACGGGC, the sensor-assay potency score (higher = more potent) was -1.32.

TAGGGCTTGCAGCAGCTGCACT came in with a sensor-assay potency score (higher = more potent) of -1.29.

Take TTGCAGCAGTAGACGGGTGCAC: the sensor-assay potency score (higher = more potent) was -0.372.

The sequence TTGCCACAGCTAGAGCAGGAAC registered a sensor-assay potency score (higher = more potent) of -1.67.

The target of a further assay is KRTAP6-3. Described as above. The settings on record: shRNA.
The sequence TGTAGTTTCTGTAGTAGCTGCC displayed a sensor-assay potency score (higher = more potent) of 0.749.

TAGCCACAGCCACAGAAGGAGC had a sensor-assay potency score (higher = more potent) of -1.94.

In turn, TCTGTAGCCACAGCCACAGAAG came in with a sensor-assay potency score (higher = more potent) of -1.55.

As to ATTGTAGTTTCTGTAGTAGCTG, the sensor-assay potency score (higher = more potent) was -0.231.

TTCTGTAGTAGCTGCCACACAT: the sensor-assay potency score (higher = more potent) was -0.0154.

In the case of ATAGCCATGGCCACCATTGTAG, the sensor-assay potency score (higher = more potent) was -1.31.

Take TTGTAGTTTCTGTAGTAGCTGC: the sensor-assay potency score (higher = more potent) is -0.198.

In the case of TAGTTTCTGTAGTAGCTGCCAC, the sensor-assay potency score (higher = more potent) was -0.443.

With TCTGTAGTAGCTGCCACACATG, the sensor-assay potency score (higher = more potent) was -1.43.

ACAGCCATAGCCACAGTCCAGG displayed a sensor-assay potency score (higher = more potent) of -1.73.

TAGTAGCTGCCACACATGGTGT: the sensor-assay potency score (higher = more potent) was -1.17.

Take TTTCTGTAGTAGCTGCCACACA: the sensor-assay potency score (higher = more potent) is -1.22.

A further assay has as its target KRTAP8-1. Described as above. The settings on record: shRNA.
AGCCGTTGTAGCCATAGCCGAA showed a sensor-assay potency score (higher = more potent) of -1.46.

The sequence ATCCTGGGAAGACAGCCCCGGG came in with a sensor-assay potency score (higher = more potent) of -1.89.

TGTAGCCATAGCCGAAGCCATA: the sensor-assay potency score (higher = more potent) was -1.87.

For the sequence TAGCATCCTGGGAAGACAGCCC, the sensor-assay potency score (higher = more potent) was -0.588.

TAGCCGAAAGCCCCACAGCCGT gave a sensor-assay potency score (higher = more potent) of -1.72.

On to TTGGAAAGCAGTGTCTCTGAGG, for which the sensor-assay potency score (higher = more potent) is -0.482.

In turn, ACAGCCAACGCTATATCCCAGC showed a sensor-assay potency score (higher = more potent) of -1.47.

Consider TGCTGCCATAGCCACAGCCAAC, for which the sensor-assay potency score (higher = more potent) was -2.12.

Turning to TAGGTGCTGCCATAGCCACAGC, the sensor-assay potency score (higher = more potent) was -1.53.

Take TTGTAGCCATAGCCGAAGCCAT: the sensor-assay potency score (higher = more potent) is -1.41.

Turning to TATATCCCAGCGGGTAGCCATA, the sensor-assay potency score (higher = more potent) is -1.94.

The sequence TGCCCCAGTAGCATCCTGGGAA gave a sensor-assay potency score (higher = more potent) of -0.828.
